# FLuc inh: Firefly luciferase inhibition profiling of diverse chemical library using quantitative high-throughput screening | Luciferin 4-monooxygenase (Photinus pyralis), P08659 | purified P. pyralis luciferase, luminescence, biochemical | Potency, µM (series often up to 115 µM), most hits filed as inhibitors | hit rate 2.5% among 76,000 | AID 1347043, 2019; further: nearly all actives have a fitted effect of over 65% in size
#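 Purified P. pyralis luciferase (10nM final) in 50mM Tris acetate pH 7.5, 10mM Mg acetate, 0.01% Tween-20, 0.05% BSA with 10uM D-luciferin and 10uM ATP. Compounds titrated qHTS. Luminescence imaged on CCD.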
# 3T3 cytotox: Cytotoxic Profiling in NIH 3T3 Cell Line of Diverse Libraries Using Quantitative High-Throughput Screening. NIH 3T3 viability, CellTiter-Glo ATP luminescence, 48-72 h. Potency, µM (top dose mostly 96.7 µM), inactives show at the highest dose activity change, negative = cytotoxicity, actives largely listed as inhibitors. hit rate 4.3% among 94,000. AID 1345082, 2018; further: nearly all actives have a fitted effect of over 55% in size
#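 Cytotoxicity is measured as loss of cellular ATP: NIH 3T3 cells (400/well) are exposed to compound for 48 or 72 hr at 37 °C, then CellTiter-Glo luminescence is imaged after 10 min at room temperature.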
# HEK cytotox: Cytotoxic Profiling in HEK 293 Cell Line of Diverse Libraries Using Quantitative High-Throughput Screening. HEK 293 viability, ATP luminescence (CellTiter-Glo), 48-72 h. Potency, µM (doses to about 115 µM), inactives show top-dose activity change, negative = cytotoxicity, usual class: inhibitors. hit rate 6.6% among 94,000. AID 1345083, 2018; further: nearly all actives have a fitted effect of over 60% in size
#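 Luminescence from cellular ATP, measured with CellTiter-Glo, indicates HEK 293 viability. Cells plated at 250 cells/well are treated with compound for 48 or 72 hr at 37 degree Celsius before reagent addition.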
# hNpr1 antagonist: Natriuretic polypeptide receptor (hNpr1) antagonism - Primary qHTS | Atrial natriuretic peptide receptor 1 (Homo sapiens), P16066 | HEK293 hNpr1 GloSensor cGMP, ANP-stimulated luminescence | Potency, µM (series often up to 46.3 µM), inactives show top-dose activity change, negative = inhibition, most hits filed as inhibitors | hit rate 1.6% among 76,000; calls by dose curve; further: nearly all actives have a fitted effect of over 60% in size
# Target sequence (P16066 whole entry, looked up): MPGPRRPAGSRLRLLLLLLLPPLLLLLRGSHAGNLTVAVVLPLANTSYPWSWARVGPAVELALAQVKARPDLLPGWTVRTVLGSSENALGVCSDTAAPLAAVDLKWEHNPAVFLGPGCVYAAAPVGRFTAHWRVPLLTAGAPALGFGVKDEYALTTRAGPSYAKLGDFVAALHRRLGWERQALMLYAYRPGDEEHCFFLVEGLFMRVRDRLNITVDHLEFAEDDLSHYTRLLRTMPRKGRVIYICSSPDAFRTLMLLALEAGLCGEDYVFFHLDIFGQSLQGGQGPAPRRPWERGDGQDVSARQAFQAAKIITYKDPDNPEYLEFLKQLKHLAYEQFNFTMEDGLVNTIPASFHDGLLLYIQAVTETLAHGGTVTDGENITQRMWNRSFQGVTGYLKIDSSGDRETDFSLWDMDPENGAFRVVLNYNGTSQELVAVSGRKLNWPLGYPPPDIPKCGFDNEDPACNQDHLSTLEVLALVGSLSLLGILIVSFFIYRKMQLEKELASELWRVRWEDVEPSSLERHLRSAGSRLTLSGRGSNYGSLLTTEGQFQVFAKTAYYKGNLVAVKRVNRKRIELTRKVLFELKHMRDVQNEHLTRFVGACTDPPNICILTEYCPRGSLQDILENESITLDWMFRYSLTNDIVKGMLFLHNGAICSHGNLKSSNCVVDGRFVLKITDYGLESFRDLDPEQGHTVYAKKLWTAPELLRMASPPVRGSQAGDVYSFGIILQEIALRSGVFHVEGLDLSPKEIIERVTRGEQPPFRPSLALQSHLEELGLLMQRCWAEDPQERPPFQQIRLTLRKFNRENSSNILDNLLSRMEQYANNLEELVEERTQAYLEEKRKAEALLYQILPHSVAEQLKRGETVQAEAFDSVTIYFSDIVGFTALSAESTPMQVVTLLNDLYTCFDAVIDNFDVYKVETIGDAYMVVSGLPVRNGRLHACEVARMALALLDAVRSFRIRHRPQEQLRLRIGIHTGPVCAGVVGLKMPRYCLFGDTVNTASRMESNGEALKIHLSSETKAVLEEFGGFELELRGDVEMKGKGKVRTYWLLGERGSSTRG
#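 HEK293 cells stably expressing human Npr1 and cGMP GloSensor pGS-40F, loaded 2 h with 2% GloSensor reagent, given compound 30 min at room temperature. Luminescence read before and 20 min after 0.1 nM hNppA.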
# GPT2 inhibitor: Primary qHTS assay for inhibitors of Glutamate pyruvate transaminase 2 (GPT2). AID 1671188, 2021. Recombinant GPT2, coupled pyruvate oxidase/HRP Amplex Red fluorescence. hit rate 0.25% among 100,000. Potency, µM (titrated, usually from 57.7 µM), for inactives: top-dose activity change, negative = inhibition, hits mostly inhibitors; further: nearly all actives have a fitted effect of over 60% in size
#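 Recombinant GPT2 (10ng/uL) with 250uM a-KG and 2mM L-alanine, 30 min at room temperature, in HEPES pH 7.5 buffer. Pyruvate detected by pyruvate oxidase/HRP/Amplex Red fluorescence after 30 min in the dark; AOA (50uM) as positive control.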
# * hit, by the source's call; i = inactive; ? = inconclusive; nt = no result given; [ ] = remark or other dose. Most compounds without a hit are left out; they make up all but 10% or so of the library. Unless noted, the call rests on the fitted dose curve; in most records, active means well fitted curve in the direction sought with a large enough effect; inconclusive means small, poorly fitted or top-dose-only effect, or another doubt; inactive means no such curve, though single readings can be large; an effect the other way counts as inactive or inconclusive. On the % scale 0 is the no-effect control and ±100 the full control effect; potency means the concentration at half of the fitted maximal effect.
SMILES,FLuc inh,3T3 cytotox,HEK cytotox,hNpr1 antagonist,GPT2 inhibitor
C#C[C@H]1CN2CC[C@H]1C[C@@H]2COC(=O)Nc1ccc(OC(F)(F)F)cc1,i,40µM*,?,?,-3%[88.5 µM]
COc1cc2c(cc1OCc1ccccc1)N(C(=O)c1ccccc1OC)CC21CCN(C)CC1,i,28µM*,79µM*,-2%,i
CN(CCc1ccccn1)C[C@H]1CN2CC[C@H]1C[C@@H]2CNC(=O)Nc1ccccc1,i,-7%[174 µM],i,-1%[70.6 µM],3%[88.5 µM]
CS(=O)(=O)NC[C@H]1C[C@@H]2CCN1C[C@@H]2CN1C[C@@H]2C[C@H](C1)c1cccc(=O)n1C2,i,i,-22%[172 µM],12%[70.6 µM],0%[88.5 µM]
O=C(Nc1ccccc1)[C@H]1CN2CCC1C[C@@H]2Cn1cc(CSc2ccccc2)nn1 (stereo partly drawn),i,100µM*,100µM*,2%[70.6 µM],?
COc1ccccc1-c1cc([C@H]2CN3CC[C@H]2C[C@@H]3COC(=O)Nc2cccc(C(C)=O)c2)nc(C)n1,i,?,89µM*,-11%,4%
CCOC(=O)[C@H]1CN(C(=O)c2ccc(Cl)cc2)[C@]2(C)C(=O)N(CC3CC3)c3ccccc3[C@H]12,nt,?,?,nt,-4%[27.3 µM]
CCOC(=O)[C@H]1CN(C(=O)c2ccc(F)cc2)[C@]2(C)C(=O)N(CC3CC3)c3ccccc3[C@H]12,nt,?,?,nt,-5%[27.3 µM]
CN(C)c1ccc(C(=O)NC[C@H]2C[C@@H]3CCN2C[C@@H]3CN2CCc3ccccc3C2)cc1,i,32µM*,89µM*,-26%[70.6 µM],-6%[88.5 µM]
Cc1nc(C)c(C(=O)N2[C@H]3CC[C@@H]2c2cnc(-c4ccc(F)cc4)nc2C3)s1,?,-21%,?,16µM*,0%
Cc1noc(C)c1CCN1CCC2(C1)C(=O)N(C)C(=O)N2C (stereo not drawn),nt,-11%,3%,nt,i
CCNC(=O)NC[C@H]1C[C@@H]2CCN1C[C@@H]2c1cc(-c2ccc(F)cc2)nn1C,i,-14%[174 µM],-11%[172 µM],-5%[70.6 µM],-7%[88.5 µM]
CCn1ccc(C(=O)N2CCC3(CC2)c2nccn2-c2ccccc2CN3CC(C)C)n1,i,?,45µM*,4%,2%
CCNC(=O)NC[C@H]1C[C@@H]2CCN1C[C@@H]2c1cc(-c2ccccc2)nn1C,i,-15%[174 µM],?,5%[70.6 µM],0%[88.5 µM]
Cc1nc(-c2cccs2)cc([C@H]2CN3CC[C@H]2C[C@@H]3COC(=O)NC2CCCCC2)n1,i,45µM*,45µM*,2%,i
C=CCNC(=O)NC[C@H]1C[C@@H]2CCN1C[C@@H]2c1cc(-c2ccco2)nc(C)n1,i,-3%[174 µM],-9%[172 µM],3%[70.6 µM],i
COc1cc2c(cc1CCc1ccccc1)N(C(=O)Cc1ccc3c(c1)OCO3)CC21CCN(C(C)=O)CC1,i,?,-24%,-17%,-4%
COc1cc2c(cc1OCc1ccccc1)NC(=O)C21CCN(C(=O)c2cccnc2)CC1,i,?,50µM*,?,-4%
COCCOCC(=O)N1CCC2(CC1)c1nccn1-c1ccccc1CN2CC(C)C,i,i,-15%,-14%,i
COc1cc2c(cc1CCc1ccccc1)N([S+](=O)([O-])c1ccc3c(c1)CCO3)CC21CCN(C(C)=O)CC1,i,25µM*,?,-3%,-11%
O=C(Cc1ccccc1)N1CCCN(CCn2nc3n(c2=O)CCCC3)CC1,nt,-9%,-7%,nt,nt
COc1cc2c(cc1Oc1ccccc1)NC(=O)C21CCN(C(=O)C2CCC2)CC1,i,?,?,-12%[70.6 µM],4%[88.5 µM]
Cc1ccc(C(=O)NC[C@H]2C[C@@H]3CCN2C[C@@H]3c2cc(-c3ccc(F)cc3)nn2C)cc1,i,25µM*,25µM*,-27%[70.6 µM],4%[88.5 µM]
COc1cc2c(cc1-c1ccc(O)c(F)c1)NC(=O)C21CCN(C(C)=O)CC1,i,28µM*,-24%[172 µM],-9%[70.6 µM],-13%[88.5 µM]
COc1cc2c(cc1Oc1ccccc1)NC(=O)C21CCN(C(=O)Cc2ccccc2)CC1,i,?,40µM*,?,5%
SMILES,FLuc inh,3T3 cytotox,HEK cytotox,hNpr1 antagonist,GPT2 inhibitor
Cc1nc(-c2ccco2)cc([C@H]2CN3CC[C@H]2C[C@@H]3CNC(=O)Nc2ccccc2)n1,i,?,89µM*,-11%[70.6 µM],-11%[88.5 µM]
CC(C)CN1Cc2ccccc2-n2ccnc2C12CCN(C(=O)c1ccoc1)CC2,i,?,?,-21%,i
CCC(=O)N1[C@H]2CC[C@@H]1c1cnc(-c3ccc(F)cc3)nc1C2,i,-24%,-22%,?,i
CC(C)NC(=O)[C@H]1CN2CC[C@H]1C[C@@H]2Cn1cc(CO)nn1,i,-2%[174 µM],-1%[172 µM],4%[70.6 µM],-6%[88.5 µM]
C=CCN(C)C(=O)[C@H]1CN2CCC1C[C@@H]2Cn1cc(-c2ccc(C(C)(C)C)cc2)nn1 (stereo partly drawn),?,?,100µM*,-2%[70.6 µM],-1%[88.5 µM]
COc1cc2c(cc1OCc1ccccc1)N(C(=O)c1ccnn1C)CC21CCN(C)CC1,i,?,?,0%,0%
O=C(c1cccs1)N1[C@H]2CC[C@@H]1c1cnc(-c3ccccc3)nc1C2,i,-5%,?,?,i
COc1cc2c(cc1Oc1ccccc1)NC(=O)C21CCN(C(=O)c2cnccn2)CC1,i,-9%[138 µM],?,0%[70.6 µM],-3%[88.5 µM]
Cc1nc(-c2ccccc2Br)cc([C@H]2CN3CC[C@H]2C[C@@H]3CNC(=O)NC(C)C)n1,i,?,79µM*,-1%,3%
CN1Cc2ccccc2-n2ccnc2C12CCN(C(=O)c1cccc(F)c1)CC2,i,-10%,-17%,-3%,i
O=c1c(-c2cccs2)ccc2n1C[C@H]1C[C@@H]2CN(C2CCOCC2)C1,i,-27%[174 µM],-19%[172 µM],-1%[70.6 µM],4%[88.5 µM]
O=C1Nc2ccccc2C12CCN(Cc1ccc(F)cc1)CC2,nt,-7%,?,nt,i
Cc1nc(-c2cccs2)cc([C@H]2CN3CC[C@H]2C[C@@H]3CNC(=O)C(C)(C)C)n1,i,?,?,-8%[70.6 µM],-21%[88.5 µM]
CC(C)CN1Cc2ccccc2-n2ccnc2C12CCN(C(=O)c1ccn[nH]1)CC2,i,-26%,40µM*,-15%,-9%
Cn1nc(-c2cccs2)cc1[C@H]1CN2CC[C@H]1C[C@@H]2CNS(=O)(=O)c1ccccc1,i,?,-26%,3%,1%
COc1cc2c(cc1Oc1ccccc1)NC(=O)C21CCN(C(=O)c2ccccc2)CC1,i,?,?,?,2%[88.5 µM]

# Compound activity deposited in PubChem BioAssay by National Center for Advancing Translational Sciences (NCATS).
